From PubChem BioAssay (NCI)
About 79,000 compounds went through this panel and 15% of them were active in at least one assay; those are over-represented in the sample as a whole. The source made the active and inactive calls. Rule as the data show it: active = growth inhibition above about 70%; inactive = the rest. Where a SMILES comes first, the peptide text is derived from it. [ ]: non-standard residue; d: D form. The star is where a group is joined. ξ: configuration not given here. ξF = NC(Cc1ccccc1)C(=O)O; Cbz = O=C(OCc1ccccc1)*

Legend:
[1] = NCI Yeast Anticancer Drug Screen. Data for the rad50 strain (AID 155);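 also: 0% = growth of vehicle-only cultures of the same strain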; details: S. cerevisiae rad50 strain growth inhibition; at 50.0 µM; stronger effect = higher value
Method in brief: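 Vehicle-treated cultures provide the reference for the growth inhibition reported for compound-exposed, repair-deficient yeast.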

[2] = NCI Yeast Anticancer Drug Screen. Data for the mec2-1 strain (AID 157); details: S. cerevisiae mec2-1 strain, at 50.0 µM, stronger effect = higher value
Method in brief: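 Using mec2-1 yeast: add compound, measure growth, express inhibition versus vehicle-treated cultures.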

[3] = NCI Yeast Anticancer Drug Screen. Data for the sgs1 mgt1 strain (AID 161);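 also: 0% = growth of cultures given vehicle only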; details: S. cerevisiae sgs1 mgt1 strain, at 50.0 µM, stronger effect = higher value
Method in brief: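 Yeast cells carrying a defined DNA-repair defect were exposed to test compounds. Growth inhibition was measured relative to vehicle-treated controls.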

[4] = NCI Yeast Anticancer Drug Screen. Data for the cln2 rad14 strain (AID 165);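 also: 0% = growth equal to vehicle treated cultures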; details: S. cerevisiae cln2 rad14 strain, at 50.0 µM, stronger effect = higher value
Method in brief: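 Yeast strain cln2 rad14, bearing defects in cell cycle control and DNA repair, serves as the test system; values reflect growth inhibition compared with vehicle.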

[5] = NCI Yeast Anticancer Drug Screen. Data for the bub3 strain (AID 167); details: S. cerevisiae bub3 mutant strain, at 50.0 µM, stronger effect = higher value
Method in brief: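 Mutant yeast screening strain plus compound; vehicle-treated cultures serve as the 0% inhibition reference.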

[6] = NCI Yeast Anticancer Drug Screen. Data for the mlh1 rad18 strain (AID 175); details: S. cerevisiae mlh1 rad18 strain growth inhibition; at 50.0 µM; stronger effect = higher value
Method in brief: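 Steps: expose repair-defective yeast to compound; measure growth; express inhibition against vehicle-treated controls.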

Measured: growth inhibition

NC(=O)CSc1ccccc1
inactive: [1] 8% | [2] 2.1% | [3] 9.8% | [4] 10.1% | [5] -4.5% | [6] -8.6%

O=S(=O)(O)c1ccc(OCCCCCCCCCCOc2ccc(S(=O)(=O)O)cc2)cc1
inactive: [1] -14.6% | [2] 9.15% | [3] -9.6% | [4] 0.7% | [5] -5.35% | [6] -8.1%

Cc1ccc(-c2cc(=O)c3cc(C)c(C)c(C#N)c3o2)cc1
inactive: [1] -10.2% | [2] -5.75% | [3] -13.8% | [4] -1.7% | [5] -22.4% | [6] 6.45%

N=C(N)SCc1cn2ccccc2n1
inactive: [1] -37% | [2] -30.5% | [3] -62.7% | [4] 1.35% | [5] -27.6% | [6] -50.8%

C=CCN1/C(=C(\C#N)c2nc3ccccc3[nH]2)Sc2c1nc[nH]c2=O
inactive: [1] -51.6% | [2] -27.9% | [3] -32% | [4] -32% | [5] -32.9% | [6] -49.8%

CCCCCCCCCCCCCCCC(=O)Oc1ccc(/C(CC)=C(/CC)c2ccc(OC(=O)CCCCCCCCCCCCCCC)cc2)cc1
inactive: [1] 16.1% | [2] -8.1% | [3] 8.55% | [4] 1.85% | [5] 8.65% | [6] 4.25%

N#C/C(=C\c1cccc(Cl)c1)C(=O)c1ccccc1
inactive: [1] 1.1% | [2] 11.3% | [3] -1.35% | [4] 13.1% | [5] 0.2% | [6] 33.2%

CCN(CC)CCOc1ccc(/C(C#N)=C/c2ccc(OCCN3CCCCC3)cc2)cc1
inactive: [1] 35% | [2] 20.9% | [3] 57.3% | [4] 64.9% | [5] 26.2% | [6] 33.5%

CC(C)C(N)C(=O)NC(C(=O)O)C(C)C (stereo unspecified)
inactive: [1] 12.8% | [2] -9.35% | [3] -4.3% | [4] -19.5% | [5] -0.6% | [6] 19.3%

CC[C@@]12C=CC(=S)N(CCSc3ccccc3)[C@@H]1c1c(n(S(=O)(=O)c3ccc(OC)cc3)c3ccccc13)CC2
inactive: [1] -33% | [2] -1.2% | [3] 0.95% | [4] -53% | [5] -2.55% | [6] 6%

C=C(C)C(=O)O[C@H]1C/C(CO)=C/CCC(=C)C(OC(C)=O)[C@H]2OC(=O)C(=C)[C@H]12 (stereo partly specified)
inactive: [1] 10.4% | [2] 36.8% | [3] -0.9% | [4] 6.85% | [5] -21.9% | [6] -20.2%

Cc1ccc([Se](=C(C(=O)c2ccccc2)C(=O)c2ccccc2)c2ccc(C)cc2)cc1
inactive: [2] 11.7% | [3] 35.7% | [4] 9.85% | [5] 4.95% | [6] 54.6%
active: [1] 82.4%

NC1(c2ccccc2)C2CC3CC(C2)CC1C3 (stereo unspecified)
inactive: [1] 14.1% | [2] 1% | [3] -9.1% | [4] -48.8% | [5] 7.25% | [6] 3.7%

CCCS(=O)(=O)N1CC(C)OC(C)C1 (stereo unspecified)
inactive: [1] 2.35% | [2] -16.9% | [3] 3.5% | [4] -7.1% | [5] -10.7% | [6] 3.2%

N#CC(C#N)=CNC(=S)Nc1ccc(S(=O)(=O)Nc2nccs2)cc1
inactive: [1] -24.7% | [2] -35.8% | [3] -13.4% | [4] 4.85% | [5] -3.05% | [6] -3.65%

Cc1c(F)cc(I)cc1[N+](=O)[O-]
inactive: [1] -3.7% | [2] -9.1% | [3] -11% | [4] 6.9% | [5] 1% | [6] -16.6%

COC(=NC(C)C)NC(C)C
inactive: [1] 6.3% | [2] -17.2% | [3] 5.65% | [4] 14.2% | [5] 5.4% | [6] 14.4%

O=C(C1=Cc2ccccc2OC1)N1CCN(c2ccccc2Cl)CC1
inactive: [1] 12.3% | [2] 20.2% | [3] 34.6% | [4] 24.4% | [5] 38% | [6] 40.1%

O=C(Nc1ccccc1)OCC#CCOC(=O)Nc1ccccc1
inactive: [1] 27.4% | [2] 11.7% | [3] 17.6% | [4] -60.5% | [5] 2.45% | [6] 11%

CCOC(=O)CNC(=O)C(Cc1ccccc1)NC(=O)OCc1ccccc1 (stereo unspecified) (Cbz-[ξF]-Gly-OEt)
inactive: [1] -16.2% | [2] -19.1% | [3] 4.55% | [4] -4.75% | [5] -3.6% | [6] -9%

S=C1N=C(Cl)/C(=C\c2ccco2)N1
inactive: [1] -4.55% | [2] -18% | [3] 12.1% | [4] 4.2% | [5] 15.9% | [6] -20.6%

O=C(Nc1ccccc1)c1ccccc1Cl
inactive: [1] 24.5% | [2] -0.15% | [3] 0.35% | [4] 2.8% | [5] -3.05% | [6] 12.3%

CCCCOB(OCCCC)Oc1c(C(C)(C)C)cc(C)cc1C(C)(C)C
inactive: [1] 1.5% | [2] -14.2% | [3] -2.55% | [4] 15.5% | [5] -10.2% | [6] -3%

O=C(Oc1ccc(-c2ccccc2)cc1)c1cccc([N+](=O)[O-])c1
inactive: [1] -10.1% | [2] -4.5% | [3] 7.1% | [4] -11.4% | [5] 27.5% | [6] 0.2%

C=CCCC(C)(C(=O)OCC)C(=O)OCC
inactive: [1] 7.45% | [2] -15.8% | [3] -23.9% | [4] -30.3% | [5] 1.45% | [6] -11%

CN(C)c1ccccc1CCO
inactive: [1] -4.2% | [2] -33.5% | [3] -6.7% | [4] -0.4% | [5] -3.65% | [6] 3.35%

OCC[N-]CC[N-]CCO.[Cl][Co][Cl]
inactive: [1] 27.8% | [2] 32.1% | [3] 32.7% | [4] 22.9% | [5] 36.6% | [6] 35.2%

C=C1CC(C)(COc2ccc3c(C)cc(=O)oc3c2)OC1=O (stereo unspecified)
inactive: [1] 52.9% | [2] 46.1% | [3] 47.8% | [4] 48.5% | [5] 20.4% | [6] 54.5%

COC1C(O)CC(OC2CC(OC3CC(O[C@@H]4C(=O)c5c(cc6cc(OC7CC(OC8CC(O)C(O)C(C)O8)C(O)C(C)O7)c(C)c(O)c6c5O)C[C@H]4[C@H](OC)C(=O)[C@@H](O)[C@@H](C)O)OC(C)C3O)OC(C)C2O)OC1C (stereo partly specified)
inactive: [1] 38.7% | [2] 28.9% | [3] 41.7% | [4] 43.7% | [5] 49.5% | [6] 48.5%

CC(=O)N1CCCCC1C/C(C)=N/O (stereo unspecified)
inactive: [1] 3.55% | [2] 11.6% | [3] -5.95% | [4] -5.6% | [5] 1.35% | [6] 3.3%

O=C(NCCN1CCCC1)NC1CCCCC1
inactive: [1] -2.25% | [2] 2.35% | [3] 3.85% | [4] -69.5% | [5] 8.2% | [6] 14.8%

CN(Cc1ccccc1)C(=O)NC1CCCCC1
inactive: [1] 2.3% | [2] 0.05% | [3] 4.8% | [4] -22.8% | [5] 3.4% | [6] 2.55%

COC(=O)c1nc(N)nc(C(=O)OC)c1C(=O)c1cc(Cl)ccc1Cl
inactive: [1] -8.35% | [2] -7.9% | [3] -1.25% | [4] -18.2% | [5] -6.3% | [6] -5.65%

CS(=O)(=O)OCCC(COS(C)(=O)=O)NC(=O)c1ccccc1 (stereo unspecified)
inactive: [1] -3.75% | [2] -8.95% | [3] -2.85% | [4] -18.1% | [5] -10.3% | [6] -4.95%

COC(=O)n1c(CBr)c(Br)c2ccccc21
inactive: [1] 26.3% | [2] -2.15% | [3] -3.65% | [4] -3.8% | [5] 4.9% | [6] 1.5%

CCCCNc1cccc2ccccc12
inactive: [1] 50.2% | [2] 23.1% | [3] -10.2% | [4] -43.5% | [5] 2.55% | [6] 27.6%

CNc1ccc(C)cc1S(=O)(=O)c1ccccc1[N+](=O)[O-]
inactive: [1] 65.5% | [2] 42.5% | [3] 58.1% | [4] 29.2% | [5] 47.1% | [6] 16.1%

CC(=O)[CH-]C(=O)c1ccccc1.CC(=O)[CH-]C(=O)c1ccccc1.CC12CC3(C)CC(C)(C1)CC([O-])(C2)C3.CC[O-].[Ti+4]
inactive: [1] 15.1% | [2] 21.8% | [3] 28.6% | [4] 23.8% | [5] 8.55% | [6] 18%

O=C(Cc1ccccc1)N/N=C\Cc1ccccc1
inactive: [1] -4.85% | [2] 22.8% | [3] 20.8% | [4] -14.1% | [5] -2.35% | [6] 2.25%

Clc1ccc(SCCCCSc2ccc(Cl)cc2)cc1
inactive: [1] 8.05% | [2] -6.7% | [3] 7.7% | [4] -3.45% | [5] 10.8% | [6] 10.8%

CC(=O)OCCc1nnnn1C
inactive: [1] 4.9% | [2] -9.95% | [3] -14.6% | [4] -22.5% | [5] 2.45% | [6] 10.4%
